One molecule from the supplement of paper PMC8728848 can be followed below.

This is one part of a sample in which the strongest signals are shown more often than they occur.

What all share (experiment): glycan array binding signal (z-score within array); higher = stronger binding
What all share (conditions): glycan notation: IUPAC condensed, linker removed

Assay [1] concerns the target Fuc(a1-2)Gal(b1-3)GalNAc(b1-3)Gal. The procedure, abridged:
(§1)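 Glycan array data were curated from 3228 arrays in the Consortium for Functional Glycomics database and kept only where the protein sequence was available. Glycan names were converted to IUPAC-condensed notation, and columns mapping to the same glycan were averaged. The binding signal is a within-array Z-score, averaged across arrays of the same protein sequence at different concentrations or buffers and across linkers. Negative Z-scores can be read as non-binding.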

The target of assay [2] is Fuc(a1-2)Gal(b1-4)GlcNAc(b1-3)Gal(b1-4)GlcNAc(b1-3)Gal(b1-4)GlcNAc. The procedure, abridged:
as §1

Assay [3] concerns the target Fuc(a1-2)[GalNAc(a1-3)]Gal(b1-4)[Fuc(a1-3)]GlcNAc. The procedure, abridged:
as §1

In assay [4] the target is Fuc(a1-3)[Gal(b1-4)]GlcNAc(b1-4)Gal(b1-4)[Fuc(a1-3)]GlcNAc(b1-4)Gal(b1-4)[Fuc(a1-3)]GlcNAc. The procedure, abridged:
as §1

Assay [5] has as its target Fuc(a1-3)[Gal3S(b1-4)]GlcNAc6S. The procedure, abridged:
as §1

For the next assay, the target named is Fuc(a1-4)GlcNAc. The procedure, abridged:
as §1

The next assay concerns the target Gal(a1-6)Glc. The procedure, abridged: as §1
The target in assay [6] is Gal(b1-3)[Neu5Ac(a2-6)]GalNAc. The procedure, abridged:
as §1

For assay [7], the target named is Gal(b1-4)GalNAc(b1-3)[Fuc(a1-2)]Gal(b1-4)GlcNAc. The procedure, abridged:
as §1

A further assay concerns the target Gal3S(b1-4)Glc6S. The procedure, abridged:
as §1

The target in a further assay is Gal3S6S(b1-4)GlcNAc6S. The procedure, abridged: as §1
In the next assay the target is Gal4S(b1-4)GlcNAc. The procedure, abridged: as §1
In the next assay the target is Gal6S(b1-4)Glc6S. The procedure, abridged:
as §1

Assay [8] has as its target Man(a1-2)Man(a1-2)Man(a1-3)[Man(a1-2)Man(a1-3)[Man(a1-2)Man(a1-6)]Man(a1-6)]Man(b1-4)GlcNAc(b1-4)GlcNAc. The procedure, abridged: as §1
Assay [9] addresses Man(a1-2)Man(a1-2)Man(a1-6)[Man(a1-3)]Man. The procedure, abridged: as §1
The target of assay [10] is Man(a1-2)Man(a1-3)[Man(a1-6)]Man(a1-6)[Man(a1-2)Man(a1-3)]Man(b1-4)GlcNAc(b1-4)GlcNAc. The procedure, abridged: as §1
Assay [11] deals with Neu5Ac(a2-3)[GalNAc(b1-4)]Gal(b1-4)GlcNAc. The procedure, abridged: as §1
Assay [12] addresses Neu5Ac(a2-8)Neu5Ac(a2-3)[GalNAc(b1-4)]Gal(b1-4)Glc. The procedure, abridged: as §1
The target in assay [13] is Neu5Ac(a2-8)Neu5Ac(a2-8)Neu5Ac(a2-3)Gal(b1-4)Glc. The procedure, abridged:
as §1

The target of assay [14] is Neu5Gc(a2-3)Gal(b1-4)GlcNAc. The procedure, abridged: as §1

B1: PEB3 Cj0289c (Campylobacter jejuni), Q9PIK7 (protein)
chain: MDVNLYGPGGPHTALKDIANKYSEKTGVKVNVNFGPQATWFEKAKKDADILFGASDQSALAIASDFGKDFNVSKIKPLYFREAIILTQKGNPLKIKGLKDLANKKVRIVVPEGAGKSNTSGTGVWEDMIGRTQDIKTIQNFRNNIVAFVPNSGSARKLFAQDQADAWITWIDWSKSNPDIGTAVAIEKDLVVYRTFNVIAKEGASKETQDFIAYLSSKEAKEIFKKYGWRE
B1: the “glycan array binding signal (z-score)” value in assay [1] is 1.6; in assay [2], -0.33; in [3], -0.226; in [4] it was -0.441; in [5], 0.228; with Fuc(a1-4)GlcNAc it was -0.029. In addition, the “glycan array binding signal (z-score)” value with Gal(a1-6)Glc is 1.25; in [6], -0.409; in [7] it was -0.381; with Gal3S(b1-4)Glc6S, 1.38; in the assay with Gal3S6S(b1-4)GlcNAc6S it was 2.8; with Gal4S(b1-4)GlcNAc it was 0.039. The “glycan array binding signal (z-score)” value with Gal6S(b1-4)Glc6S is 1.36; in [8], -0.256; in [9] it was -0.192; in assay [10] it was -0.25; in [11], -0.332; in assay [12] it was -0.28. For the same molecule, the “glycan array binding signal (z-score)” value was -0.456 in assay [13] and -0.272 in assay [14].
